This passage reports normalised cell viability results from the supplement of paper PMC6609913.

This assay has as its system V-C8 + BRCA2 (BRCA2-proficient hamster cells). The experiment in a line: normalised cell viability (fraction of plate median); higher = more viable cells (less toxic). The conditions noted are these: 5 µM. A digest of the protocol:
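Hamster V-C8 cells with and without restored BRCA2 were exposed in 96-well plates to library drugs at 5 μM for 3 days (screen 1) or 6 days (screen 2). Cell viability was scored by resazurin assay, then median-plate normalised, averaging triplicate wells.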

Molecules are shown by their SMILES. Counter-ions that a name gives are not always drawn. ± gives the standard deviation of the averaged measurements. The full ranking holds about 1,300 compounds; the median of “normalised cell viability” is about 1, and the lowest 2% start at about 0.15. What follows is part of a selection rich in the lowest values, with near analogues and random picks from the rest.

Turning to `CCCC(=O)Nc1ccc(OCC(O)CNC(C)C)c(C(C)=O)c1` (centres undefined) [Acebutolol hydrochloride], the normalised cell viability runs as follows: (treatment time: 3 days) 0.99 ± 0.034; (treatment time: 6 days) 1.04 ± 0.012.
As for `Nc1ccc(C(=O)O)c(O)c1` [4-aminosalicylic acid], the normalised cell viability (treatment time: 3 days) is 0.944 ± 0.086 and the normalised cell viability (treatment time: 6 days) was determined as 1.03 ± 0.043.
In the case of `CC(C)(C)NCC(O)c1cc(O)cc(O)c1` (centres undefined) [Terbutaline hemisulfate], the normalised cell viability (treatment time: 3 days) worked out at 0.45 ± 0.037 and the normalised cell viability (treatment time: 6 days) came to 0.5206 ± 0.0045.
On to `CCCCCNC(=N)N/N=C/c1c[nH]c2ccc(OC)cc12` [Tegaserod maleate], for which the normalised cell viability reads like this: (treatment time: 3 days) 0.1362 ± 0.0013; (treatment time: 6 days) 0.155 ± 0.022.
In the case of `C[C@@H]1NC(=O)NC1=O` [Methylhydantoin-5-(L)], the normalised cell viability was found to be 0.988 ± 0.053 (treatment time: 3 days) and 1.07 ± 0.046 (treatment time: 6 days).
Consider `COc1cccc2c1C(=O)c1c(O)c3c(c(O)c1C2=O)C[C@@](O)(C(=O)CO)C[C@@H]3O[C@H]1C[C@H](N)[C@@H](O)[C@H](C)O1` [Epirubicin hydrochloride], for which the normalised cell viability by setting is: (treatment time: 3 days) 0.136 ± 0.0036; (treatment time: 6 days) 0.153 ± 0.024.
Regarding `Cc1nnc(SCC2=C(C(=O)O)N3C(=O)[C@@H](NC(=O)Cn4cnnn4)[C@H]3SC2)s1` [Cefazolin sodium salt], the normalised cell viability runs as follows: (treatment time: 3 days) 1.1 ± 0.034; (treatment time: 6 days) 1.01 ± 0.12.
`CNC(=C[N+](=O)[O-])NCCSCc1csc(CN(C)C)n1` [Nizatidine]: the normalised cell viability was 1 ± 0.012 (treatment time: 3 days) and 1.05 ± 0.042 (treatment time: 6 days).
As for `Nc1ccc(S(=O)(=O)Nc2ncccn2)cc1` [Sulfadiazine], the normalised cell viability runs as follows: (treatment time: 3 days) 1.01 ± 0.068; (treatment time: 6 days) 1.024 ± 0.0048.
For `CO[C@@]1(NC(=O)CSCC#N)C(=O)N2C(C(=O)O)=C(CSc3nnnn3C)CS[C@@H]21` [Cefmetazole sodium salt], the normalised cell viability is 0.959 ± 0.029 (treatment time: 3 days) and 0.98 ± 0.072 (treatment time: 6 days).
For the compound `CS(=O)(=O)c1ccc([C@@H](O)[C@@H](CO)NC(=O)C(Cl)Cl)cc1` [Thiamphenicol], the normalised cell viability is, setting by setting: (treatment time: 3 days) 0.9701 ± 0.0087; (treatment time: 6 days) 0.927 ± 0.02.
`C[n+]1ccccc1/C=N/O` [Pralidoxime chloride]: the normalised cell viability (treatment time: 3 days) stood at 0.99 ± 0.036 and the normalised cell viability (treatment time: 6 days) was found to be 0.9475 ± 0.0081.
For `CO/N=C(\C(=O)N[C@@H]1C(=O)N2C(C(=O)O)=C(C[N+]3(C)CCCC3)CS[C@H]12)c1csc(N)n1` [Cefepime hydrochloride], in that order: 0.933 ± 0.092 and 0.888 ± 0.098.
Consider `NC12CC3CC(CC(C3)C1)C2` [Adamantamine fumarate], for which the normalised cell viability was determined as 0.885 ± 0.035 (treatment time: 3 days) and 0.95 ± 0.053 (treatment time: 6 days).
For the compound `CC(=O)NC[C@H]1CN(c2ccc(N3CCOCC3)c(F)c2)C(=O)O1` [Linezolid], the normalised cell viability amounted to 1.06 ± 0.11 (treatment time: 3 days) and 1.04 ± 0.04 (treatment time: 6 days).
Regarding `NS(=O)(=O)c1cc(C2(O)NC(=O)c3ccccc32)ccc1Cl` (centres undefined) [Chlorthalidone], the normalised cell viability reads like this: (treatment time: 3 days) 1.1 ± 0.018; (treatment time: 6 days) 1.03 ± 0.079.
With `CC(C)(C)NC[C@H](O)c1ccc(O)c(CO)c1` [Levalbuterol hydrochloride], the normalised cell viability runs as follows: (treatment time: 3 days) 0.965 ± 0.089; (treatment time: 6 days) 1.004 ± 0.0069.
For `CC1(C)S[C@@H]2[C@H](NC(=O)[C@H](C(=O)O)c3ccsc3)C(=O)N2[C@H]1C(=O)O` [Ticarcillin sodium], in that order: 1.02 ± 0.021 and 1.04 ± 0.097.
Take `CC=CC1=C(C(=O)O)N2C(=O)[C@@H](NC(=O)[C@H](N)c3ccc(O)cc3)[C@H]2SC1` [Cefprozil]: the normalised cell viability is 0.951 ± 0.071 (treatment time: 3 days) and 0.908 ± 0.072 (treatment time: 6 days).
With `CC(C)n1c(/C=C/C(O)CC(O)CC(=O)O)c(-c2ccc(F)cc2)c2ccccc21` (centres undefined) [Fluvastatin sodium salt], the normalised cell viability worked out at 0.134 ± 0.0077 (treatment time: 3 days) and 0.155 ± 0.013 (treatment time: 6 days).
With `Clc1ccc(COC(Cn2ccnc2)c2ccc(Cl)cc2Cl)cc1` (stereo not drawn) [Econazole nitrate], the normalised cell viability runs as follows: (treatment time: 3 days) 1 ± 0.025; (treatment time: 6 days) 1.04 ± 0.049.
As for `COC(=O)Nc1nc2cc(C(=O)c3ccc(F)cc3)ccc2[nH]1` [Flubendazol], the normalised cell viability turned out to be 0.168 ± 0.017 (treatment time: 3 days) and 0.167 ± 0.0085 (treatment time: 6 days).
